What all share (assay): DAPPL (digital affinity profiling via proximity ligation, sequencing); 10 mM Tris-HCl pH 7.5, 50 mM NaCl, 1 mM DTT, 4% glycerol, room temperature, 30 min; GST-TFs on glutathione beads, 16-mer random dsDNA library, 0.1% formaldehyde crosslink after washing; high values mean tight binding
For assay [1], the target named is T1, FEV (Homo sapiens, UniProt Q99581 1-238).
T1 sequence: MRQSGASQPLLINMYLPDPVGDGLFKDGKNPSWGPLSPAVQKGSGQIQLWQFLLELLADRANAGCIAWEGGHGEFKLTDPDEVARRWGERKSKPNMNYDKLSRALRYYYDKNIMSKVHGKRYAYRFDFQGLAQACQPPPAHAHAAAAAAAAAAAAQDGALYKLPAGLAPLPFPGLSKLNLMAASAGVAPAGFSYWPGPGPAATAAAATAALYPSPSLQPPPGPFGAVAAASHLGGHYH
Particulars: protein: recombinant; tags: N-terminal GST; dsDNA, one strand shown. A digest of the protocol:
(§1)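 In yeast, human transcription factors were expressed with a GST fusion, then pulled down on glutathione beads and given DNA barcodes. Pooled with a tag-only sample, they were exposed to 200 nmole of a 16-mer random double-stranded DNA library (Tris/NaCl/DTT/glycerol buffer, room temperature, 30 min), washed, crosslinked with 0.1% formaldehyde, proximity-ligated using BsaI/T4 ligase for 1 h at 37 °C, PCR-amplified and read on an Illumina NextSeq500. Each hexamer's frequency of reads for a factor, divided by the matching frequency for the tag-only sample, gives the binding signal.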

Assay [2] deals with ETV5 (Homo sapiens, UniProt P41161 1-510). Particulars: protein: recombinant; tags: N-terminal GST; dsDNA, one strand shown. In outline:
as §1

Assay [3] deals with HSF1 (Homo sapiens, UniProt Q00613 1-529). Particulars: protein: recombinant; tags: N-terminal GST; chain copies: 3; dsDNA, one strand shown. A digest of the protocol:
as §1

Assay [4] concerns the target T2, SPIC (Homo sapiens, UniProt Q8N5J4 1-248).
T2 sequence: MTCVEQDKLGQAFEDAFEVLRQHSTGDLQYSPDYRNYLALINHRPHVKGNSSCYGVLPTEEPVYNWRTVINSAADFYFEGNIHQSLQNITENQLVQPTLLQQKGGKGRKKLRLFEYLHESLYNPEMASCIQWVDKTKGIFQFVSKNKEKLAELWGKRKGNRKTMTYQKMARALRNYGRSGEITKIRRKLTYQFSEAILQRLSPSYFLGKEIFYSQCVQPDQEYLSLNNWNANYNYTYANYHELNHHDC
Particulars: protein: recombinant; tags: N-terminal GST; dsDNA, one strand shown. In outline:
as §1

The target in assay [5] is ELF4 (Homo sapiens, UniProt Q99607 1-663). Particulars: protein: recombinant; tags: N-terminal GST; dsDNA, one strand shown. In outline:
as §1

In assay [6] the target is T3, ELK4 (Homo sapiens, UniProt P28324-2 1-405).
T3 sequence: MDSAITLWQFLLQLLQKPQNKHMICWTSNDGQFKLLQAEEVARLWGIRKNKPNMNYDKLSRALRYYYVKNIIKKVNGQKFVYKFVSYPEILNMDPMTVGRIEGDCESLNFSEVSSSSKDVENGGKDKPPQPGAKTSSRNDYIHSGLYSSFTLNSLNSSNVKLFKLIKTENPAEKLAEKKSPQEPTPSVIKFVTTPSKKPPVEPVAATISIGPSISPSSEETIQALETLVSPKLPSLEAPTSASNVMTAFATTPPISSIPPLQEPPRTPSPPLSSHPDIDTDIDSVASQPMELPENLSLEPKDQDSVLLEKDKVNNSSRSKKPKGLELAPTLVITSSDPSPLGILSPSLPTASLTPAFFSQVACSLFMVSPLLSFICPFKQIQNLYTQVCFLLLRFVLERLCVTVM
Conditions: protein: recombinant; tags: N-terminal GST; dsDNA, one strand shown. A digest of the protocol:
as §1

Assay [7] has as its target T4, ETV2 (Homo sapiens, UniProt O00321 1-342).
T4 sequence: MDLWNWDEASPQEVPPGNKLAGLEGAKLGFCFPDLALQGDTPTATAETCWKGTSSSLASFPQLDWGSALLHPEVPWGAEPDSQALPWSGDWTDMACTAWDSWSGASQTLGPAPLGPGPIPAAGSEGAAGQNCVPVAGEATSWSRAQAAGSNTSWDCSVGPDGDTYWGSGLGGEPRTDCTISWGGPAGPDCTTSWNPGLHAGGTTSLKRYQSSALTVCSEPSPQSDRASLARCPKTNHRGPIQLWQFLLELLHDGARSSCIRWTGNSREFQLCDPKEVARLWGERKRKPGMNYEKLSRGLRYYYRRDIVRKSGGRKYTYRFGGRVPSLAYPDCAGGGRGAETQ
Conditions: protein: recombinant; tags: N-terminal GST; dsDNA, one strand shown. A digest of the protocol: as §1

Assay [8] has as its target T5, ELF3 (Homo sapiens, UniProt P78545 1-371).
T5 sequence: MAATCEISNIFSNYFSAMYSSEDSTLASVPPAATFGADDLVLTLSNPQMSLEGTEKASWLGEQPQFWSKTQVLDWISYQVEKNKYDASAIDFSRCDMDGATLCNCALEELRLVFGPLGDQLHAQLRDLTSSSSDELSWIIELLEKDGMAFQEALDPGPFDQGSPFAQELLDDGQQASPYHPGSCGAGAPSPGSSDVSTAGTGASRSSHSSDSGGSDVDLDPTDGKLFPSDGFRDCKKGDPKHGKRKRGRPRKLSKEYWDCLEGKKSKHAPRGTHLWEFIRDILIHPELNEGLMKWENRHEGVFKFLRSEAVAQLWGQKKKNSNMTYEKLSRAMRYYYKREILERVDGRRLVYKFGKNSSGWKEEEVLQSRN
Conditions: protein: recombinant; tags: N-terminal GST; dsDNA, one strand shown. A digest of the protocol:
as §1

Assay [9] addresses CRX (Homo sapiens, UniProt O43186 1-299). Conditions: protein: recombinant; tags: N-terminal GST; dsDNA, one strand shown. A digest of the protocol: as §1
The target in assay [10] is ETV1 (Homo sapiens, UniProt P50549 1-477). Conditions: protein: recombinant; tags: N-terminal GST; dsDNA, one strand shown. In outline:
as §1

The target in assay [11] is T6, ERF (Homo sapiens, UniProt P50548 1-548).
T6 sequence: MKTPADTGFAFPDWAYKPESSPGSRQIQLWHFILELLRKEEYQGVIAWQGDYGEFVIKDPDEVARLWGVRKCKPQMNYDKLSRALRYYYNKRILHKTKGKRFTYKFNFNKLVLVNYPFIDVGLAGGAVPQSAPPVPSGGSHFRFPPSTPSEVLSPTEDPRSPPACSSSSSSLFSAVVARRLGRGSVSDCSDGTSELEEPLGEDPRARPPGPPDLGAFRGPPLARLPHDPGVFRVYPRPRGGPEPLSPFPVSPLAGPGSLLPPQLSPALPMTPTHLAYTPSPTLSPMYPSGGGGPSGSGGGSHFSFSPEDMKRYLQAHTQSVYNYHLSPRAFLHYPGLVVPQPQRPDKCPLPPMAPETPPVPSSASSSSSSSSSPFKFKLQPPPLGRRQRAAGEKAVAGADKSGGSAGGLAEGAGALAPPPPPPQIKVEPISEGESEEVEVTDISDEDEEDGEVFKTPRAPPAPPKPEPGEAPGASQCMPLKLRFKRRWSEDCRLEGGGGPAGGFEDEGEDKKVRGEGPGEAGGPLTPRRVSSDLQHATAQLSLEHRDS
Conditions: protein: recombinant; tags: N-terminal GST; dsDNA, one strand shown. In outline:
as §1

Assay [12] has as its target T7, ETV3L (Homo sapiens, UniProt Q6ZN32 1-361).
T7 sequence: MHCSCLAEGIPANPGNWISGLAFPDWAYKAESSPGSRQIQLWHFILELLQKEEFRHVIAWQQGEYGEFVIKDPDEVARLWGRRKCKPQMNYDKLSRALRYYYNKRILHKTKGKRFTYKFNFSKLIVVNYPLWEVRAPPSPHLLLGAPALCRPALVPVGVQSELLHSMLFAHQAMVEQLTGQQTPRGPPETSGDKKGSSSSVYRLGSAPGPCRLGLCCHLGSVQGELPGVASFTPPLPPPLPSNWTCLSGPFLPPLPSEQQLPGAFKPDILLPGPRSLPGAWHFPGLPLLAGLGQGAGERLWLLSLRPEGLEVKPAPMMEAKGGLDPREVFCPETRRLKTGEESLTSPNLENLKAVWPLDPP
Conditions: protein: recombinant; tags: N-terminal GST; dsDNA, one strand shown. A digest of the protocol: as §1

In assay [13] the target is T8, ETS2 (Homo sapiens, UniProt P15036 1-469).
T8 sequence: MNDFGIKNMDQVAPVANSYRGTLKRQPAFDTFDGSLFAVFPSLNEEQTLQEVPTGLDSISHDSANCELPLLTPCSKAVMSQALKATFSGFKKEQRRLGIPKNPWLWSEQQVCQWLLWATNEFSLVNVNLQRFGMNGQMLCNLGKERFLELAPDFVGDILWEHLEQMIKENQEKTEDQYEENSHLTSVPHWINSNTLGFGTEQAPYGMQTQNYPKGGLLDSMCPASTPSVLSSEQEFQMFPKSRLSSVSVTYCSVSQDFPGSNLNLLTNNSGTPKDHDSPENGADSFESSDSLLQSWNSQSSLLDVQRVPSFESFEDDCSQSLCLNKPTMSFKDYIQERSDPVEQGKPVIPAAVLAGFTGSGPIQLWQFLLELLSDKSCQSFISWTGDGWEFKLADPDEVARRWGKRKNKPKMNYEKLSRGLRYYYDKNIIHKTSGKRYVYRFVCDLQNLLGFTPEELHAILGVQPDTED
Conditions: protein: recombinant; tags: N-terminal GST; dsDNA, one strand shown. In outline:
as §1

Assay [14] concerns the target T9, SPDEF (Homo sapiens, UniProt O95238 1-335).
T9 sequence: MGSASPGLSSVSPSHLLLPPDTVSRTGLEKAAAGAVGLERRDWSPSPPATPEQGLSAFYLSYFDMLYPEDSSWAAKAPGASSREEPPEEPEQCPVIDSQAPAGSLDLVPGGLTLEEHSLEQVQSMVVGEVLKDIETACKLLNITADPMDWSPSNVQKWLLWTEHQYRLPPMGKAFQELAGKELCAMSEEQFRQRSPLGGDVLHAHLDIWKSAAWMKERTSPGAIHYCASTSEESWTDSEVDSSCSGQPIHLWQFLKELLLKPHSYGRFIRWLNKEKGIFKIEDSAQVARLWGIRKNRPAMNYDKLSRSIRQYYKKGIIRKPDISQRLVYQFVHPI
Particulars: protein: recombinant; tags: N-terminal GST; dsDNA, one strand shown. A digest of the protocol: as §1

Assay [15] concerns the target T10, ETV7 (Homo sapiens, UniProt Q9Y603 1-341).
T10 sequence: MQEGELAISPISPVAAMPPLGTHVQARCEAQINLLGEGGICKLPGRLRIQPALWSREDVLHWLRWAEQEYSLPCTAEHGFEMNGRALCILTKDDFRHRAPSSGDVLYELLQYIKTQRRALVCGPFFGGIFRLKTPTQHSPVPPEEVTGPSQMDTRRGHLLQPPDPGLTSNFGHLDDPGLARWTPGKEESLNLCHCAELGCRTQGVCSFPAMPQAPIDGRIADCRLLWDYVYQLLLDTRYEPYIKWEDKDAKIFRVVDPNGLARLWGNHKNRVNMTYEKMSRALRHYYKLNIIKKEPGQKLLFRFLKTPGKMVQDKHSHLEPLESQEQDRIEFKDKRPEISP
Particulars: protein: recombinant; tags: N-terminal GST; dsDNA, one strand shown. In outline:
as §1

For assay [16], the target named is T11, ELF5 (Homo sapiens, UniProt Q9UKW6-2 1-255).
T11 sequence: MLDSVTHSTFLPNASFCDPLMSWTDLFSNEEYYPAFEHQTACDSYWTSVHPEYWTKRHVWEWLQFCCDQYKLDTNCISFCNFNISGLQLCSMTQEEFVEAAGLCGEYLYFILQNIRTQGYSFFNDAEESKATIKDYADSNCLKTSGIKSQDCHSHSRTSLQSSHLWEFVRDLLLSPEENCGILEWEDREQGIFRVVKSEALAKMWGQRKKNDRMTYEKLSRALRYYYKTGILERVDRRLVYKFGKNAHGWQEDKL
Particulars: protein: recombinant; tags: N-terminal GST; dsDNA, one strand shown. In outline: as §1

In assay [17] the target is T12, ETV3 (Homo sapiens, UniProt P41162-2 1-143).
T12 sequence: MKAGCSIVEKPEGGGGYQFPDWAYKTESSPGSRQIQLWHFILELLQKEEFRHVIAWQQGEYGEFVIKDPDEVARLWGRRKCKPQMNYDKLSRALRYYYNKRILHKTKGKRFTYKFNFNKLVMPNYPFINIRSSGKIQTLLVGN
Particulars: protein: recombinant; tags: N-terminal GST; dsDNA, one strand shown. A digest of the protocol: as §1

For assay [18], the target named is ETV6 (Homo sapiens, UniProt P41212 1-452). Particulars: protein: recombinant; tags: N-terminal GST; dsDNA, one strand shown. In outline:
as §1

ETV5, sequence (P41161 whole entry): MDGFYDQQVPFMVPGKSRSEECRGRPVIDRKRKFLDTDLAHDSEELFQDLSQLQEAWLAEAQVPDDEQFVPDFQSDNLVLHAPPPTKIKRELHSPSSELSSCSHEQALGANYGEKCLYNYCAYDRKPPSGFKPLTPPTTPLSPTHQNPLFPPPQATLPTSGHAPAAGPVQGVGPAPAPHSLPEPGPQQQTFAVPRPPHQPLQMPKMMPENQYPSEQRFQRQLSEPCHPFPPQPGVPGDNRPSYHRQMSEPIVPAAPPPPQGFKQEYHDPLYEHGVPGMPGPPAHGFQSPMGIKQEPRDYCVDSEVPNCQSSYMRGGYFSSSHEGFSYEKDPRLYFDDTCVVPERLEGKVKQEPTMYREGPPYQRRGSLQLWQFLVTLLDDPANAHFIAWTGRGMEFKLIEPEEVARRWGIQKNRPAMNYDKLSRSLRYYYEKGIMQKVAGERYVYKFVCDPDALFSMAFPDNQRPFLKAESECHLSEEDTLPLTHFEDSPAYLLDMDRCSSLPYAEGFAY
ETV6, sequence (P41212 whole entry): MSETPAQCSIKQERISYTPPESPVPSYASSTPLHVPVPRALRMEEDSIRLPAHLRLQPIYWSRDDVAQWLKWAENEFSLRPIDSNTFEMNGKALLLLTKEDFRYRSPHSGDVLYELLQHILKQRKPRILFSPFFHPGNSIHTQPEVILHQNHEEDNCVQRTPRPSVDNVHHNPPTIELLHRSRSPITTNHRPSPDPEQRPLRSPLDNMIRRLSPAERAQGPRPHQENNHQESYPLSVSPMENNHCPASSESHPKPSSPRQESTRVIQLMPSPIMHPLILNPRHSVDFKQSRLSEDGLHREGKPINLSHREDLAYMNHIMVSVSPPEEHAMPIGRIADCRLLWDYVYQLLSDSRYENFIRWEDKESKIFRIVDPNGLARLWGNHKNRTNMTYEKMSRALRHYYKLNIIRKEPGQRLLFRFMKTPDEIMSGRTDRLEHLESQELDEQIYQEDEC
ELF4, sequence (Q99607 whole entry): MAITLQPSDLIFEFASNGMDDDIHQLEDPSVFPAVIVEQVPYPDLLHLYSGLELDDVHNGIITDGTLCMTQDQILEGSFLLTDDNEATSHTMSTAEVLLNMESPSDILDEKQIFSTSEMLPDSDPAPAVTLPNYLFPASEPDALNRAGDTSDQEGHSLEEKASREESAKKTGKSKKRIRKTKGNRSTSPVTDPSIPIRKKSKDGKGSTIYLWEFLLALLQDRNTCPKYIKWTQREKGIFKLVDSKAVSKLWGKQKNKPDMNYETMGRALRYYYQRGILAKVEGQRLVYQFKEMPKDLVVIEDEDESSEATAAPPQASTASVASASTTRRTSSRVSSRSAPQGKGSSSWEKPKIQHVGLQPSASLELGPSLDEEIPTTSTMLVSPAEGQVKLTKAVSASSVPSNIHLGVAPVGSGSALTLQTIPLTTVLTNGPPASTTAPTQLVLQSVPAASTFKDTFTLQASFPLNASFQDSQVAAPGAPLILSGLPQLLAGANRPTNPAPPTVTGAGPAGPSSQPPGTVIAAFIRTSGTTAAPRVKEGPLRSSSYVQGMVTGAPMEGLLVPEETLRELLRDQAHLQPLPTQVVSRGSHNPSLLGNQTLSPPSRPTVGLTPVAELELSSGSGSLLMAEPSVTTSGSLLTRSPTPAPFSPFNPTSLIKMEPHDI
ETV1, sequence (P50549 whole entry): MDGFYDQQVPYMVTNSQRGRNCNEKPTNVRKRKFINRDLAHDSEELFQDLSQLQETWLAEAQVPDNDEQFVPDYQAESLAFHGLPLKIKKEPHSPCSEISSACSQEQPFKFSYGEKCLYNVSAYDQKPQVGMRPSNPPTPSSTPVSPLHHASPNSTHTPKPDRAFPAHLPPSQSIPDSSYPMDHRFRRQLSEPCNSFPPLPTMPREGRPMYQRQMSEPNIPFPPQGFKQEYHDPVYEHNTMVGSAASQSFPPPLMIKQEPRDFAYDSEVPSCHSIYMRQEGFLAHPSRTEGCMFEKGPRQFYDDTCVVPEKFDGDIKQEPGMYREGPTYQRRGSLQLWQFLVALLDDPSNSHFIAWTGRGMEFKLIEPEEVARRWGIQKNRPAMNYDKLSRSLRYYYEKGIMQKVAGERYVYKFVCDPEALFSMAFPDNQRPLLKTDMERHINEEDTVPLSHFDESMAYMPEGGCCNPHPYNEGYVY
CRX, sequence (O43186 whole entry): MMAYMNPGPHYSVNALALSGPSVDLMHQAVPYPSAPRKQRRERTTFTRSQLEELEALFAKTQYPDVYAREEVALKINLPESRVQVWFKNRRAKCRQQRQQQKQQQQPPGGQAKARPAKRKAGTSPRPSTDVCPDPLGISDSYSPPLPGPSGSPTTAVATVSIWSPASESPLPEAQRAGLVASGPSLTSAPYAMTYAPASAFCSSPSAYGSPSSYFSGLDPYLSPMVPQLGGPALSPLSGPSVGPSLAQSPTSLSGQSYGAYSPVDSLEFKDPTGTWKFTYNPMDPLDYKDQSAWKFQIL
HSF1, sequence (Q00613 whole entry): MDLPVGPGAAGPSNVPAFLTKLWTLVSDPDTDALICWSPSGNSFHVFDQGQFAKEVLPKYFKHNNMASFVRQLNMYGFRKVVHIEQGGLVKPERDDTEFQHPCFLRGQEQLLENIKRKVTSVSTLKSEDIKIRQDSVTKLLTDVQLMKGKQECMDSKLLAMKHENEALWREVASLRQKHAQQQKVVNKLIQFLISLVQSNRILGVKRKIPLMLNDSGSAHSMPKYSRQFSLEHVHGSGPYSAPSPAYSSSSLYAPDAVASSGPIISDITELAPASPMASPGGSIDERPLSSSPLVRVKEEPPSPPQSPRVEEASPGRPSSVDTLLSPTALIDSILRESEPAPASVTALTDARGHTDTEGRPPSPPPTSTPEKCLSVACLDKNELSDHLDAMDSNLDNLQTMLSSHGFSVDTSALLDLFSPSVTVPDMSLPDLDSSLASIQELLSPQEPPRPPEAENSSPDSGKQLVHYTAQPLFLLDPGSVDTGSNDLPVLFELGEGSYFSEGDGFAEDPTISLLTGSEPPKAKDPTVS

With ATTTCG, the binding signal in assay [1] is 1.25 fold enrichment (6-mer frequency, TF over GST control); in [2], 1.26 fold enrichment (6-mer frequency, TF over GST control); in assay [3], 1.63 fold enrichment (6-mer frequency, TF over GST control); in assay [4] it was 1.26 fold enrichment (6-mer frequency, TF over GST control); in [5], 1.29 fold enrichment (6-mer frequency, TF over GST control); in [6], 1.49 fold enrichment (6-mer frequency, TF over GST control). For the same sequence, the binding signal was 1.22 fold enrichment (6-mer frequency, TF over GST control) in assay [7]; 1.2 fold enrichment (6-mer frequency, TF over GST control) in [8]; 1.45 fold enrichment (6-mer frequency, TF over GST control) in [9]; 1.34 fold enrichment (6-mer frequency, TF over GST control) in assay [10]; 1.2 fold enrichment (6-mer frequency, TF over GST control) in [11]; 1.31 fold enrichment (6-mer frequency, TF over GST control) in assay [12]. The binding signal in assay [13] is 1.3 fold enrichment (6-mer frequency, TF over GST control); in [14] it was 1.27 fold enrichment (6-mer frequency, TF over GST control); in [15], 1.26 fold enrichment (6-mer frequency, TF over GST control); in assay [16], 1.27 fold enrichment (6-mer frequency, TF over GST control); in [17] it was 1.27 fold enrichment (6-mer frequency, TF over GST control); in [18] it was 1.35 fold enrichment (6-mer frequency, TF over GST control).

These data come from PMC7862700, “An all-to-all approach to the identification of sequence-specific readers for epigenetic DNA modifications on cytosine”.
